In paper PMC7862700, “An all-to-all approach to the identification of sequence-specific readers for epigenetic DNA modifications on cytosine” one finds binding signal data, which are given here for 3 sequences.

What all share (assay): DAPPL (digital affinity profiling via proximity ligation, sequencing); 10 mM Tris-HCl pH 7.5, 50 mM NaCl, 1 mM DTT, 4% glycerol, room temperature, 30 min; GST-TFs on glutathione beads, 16-mer random dsDNA library, 0.1% formaldehyde crosslink after washing; high values mean tight binding
One assay addresses T1, ELK1 (Homo sapiens, UniProt P19419 1-428).
T1 sequence: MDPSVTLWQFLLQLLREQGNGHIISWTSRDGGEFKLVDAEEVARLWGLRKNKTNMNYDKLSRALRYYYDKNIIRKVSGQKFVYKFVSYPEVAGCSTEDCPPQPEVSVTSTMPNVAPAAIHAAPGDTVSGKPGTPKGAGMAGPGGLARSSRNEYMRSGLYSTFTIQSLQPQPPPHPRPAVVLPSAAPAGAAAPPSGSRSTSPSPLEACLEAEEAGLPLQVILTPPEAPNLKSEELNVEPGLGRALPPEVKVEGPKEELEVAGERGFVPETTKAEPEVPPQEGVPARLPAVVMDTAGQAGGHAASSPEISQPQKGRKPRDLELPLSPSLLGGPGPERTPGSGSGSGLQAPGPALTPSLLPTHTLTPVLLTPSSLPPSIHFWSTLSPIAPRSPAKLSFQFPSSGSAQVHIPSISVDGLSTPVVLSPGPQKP
The following applies: protein: recombinant; tags: N-terminal GST; dsDNA, one strand shown. Put shortly:
(§1)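 A tag-only sample was pooled with DNA-barcoded human transcription factors that had been expressed in yeast as GST fusions and captured on glutathione beads. The pools were incubated for 30 min at room temperature with 200 nmole of a random double-stranded 16-mer DNA library in Tris/NaCl/DTT/glycerol buffer, then washed, crosslinked with 0.1% formaldehyde, proximity-ligated (BsaI/T4 ligase, 1 h, 37 °C), PCR-amplified and sequenced on an Illumina NextSeq500. Binding signal is each hexamer's read frequency for a factor divided by its frequency for the tag-only sample.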

Another assay addresses T2, GABPA (Homo sapiens, UniProt Q06546 1-454).
T2 sequence: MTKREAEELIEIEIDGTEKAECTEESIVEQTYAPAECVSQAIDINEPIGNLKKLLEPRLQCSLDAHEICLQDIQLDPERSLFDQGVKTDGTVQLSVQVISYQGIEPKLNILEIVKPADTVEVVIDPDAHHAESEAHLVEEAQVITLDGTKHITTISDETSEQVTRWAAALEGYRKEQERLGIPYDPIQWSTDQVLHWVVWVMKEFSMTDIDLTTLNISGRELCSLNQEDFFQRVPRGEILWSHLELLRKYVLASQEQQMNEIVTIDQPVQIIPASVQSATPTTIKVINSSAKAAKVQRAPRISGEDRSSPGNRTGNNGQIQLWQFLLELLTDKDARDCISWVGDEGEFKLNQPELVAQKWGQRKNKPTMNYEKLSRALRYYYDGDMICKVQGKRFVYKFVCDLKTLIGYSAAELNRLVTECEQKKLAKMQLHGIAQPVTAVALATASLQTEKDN
Particulars: protein: recombinant; tags: N-terminal GST; dsDNA, one strand shown. Put shortly: as §1

The next assay deals with ELF1 (Homo sapiens, UniProt P32519 1-619). The following applies: protein: recombinant; tags: N-terminal GST; dsDNA, one strand shown. Put shortly:
as §1

The next assay has as its target HSF1 (Homo sapiens, UniProt Q00613 1-529). The following applies: protein: recombinant; tags: N-terminal GST; chain copies: 3; dsDNA, one strand shown. Put shortly:
as §1

For the next assay, the target named is T3, ELK4 (Homo sapiens, UniProt P28324-2 1-405).
T3 sequence: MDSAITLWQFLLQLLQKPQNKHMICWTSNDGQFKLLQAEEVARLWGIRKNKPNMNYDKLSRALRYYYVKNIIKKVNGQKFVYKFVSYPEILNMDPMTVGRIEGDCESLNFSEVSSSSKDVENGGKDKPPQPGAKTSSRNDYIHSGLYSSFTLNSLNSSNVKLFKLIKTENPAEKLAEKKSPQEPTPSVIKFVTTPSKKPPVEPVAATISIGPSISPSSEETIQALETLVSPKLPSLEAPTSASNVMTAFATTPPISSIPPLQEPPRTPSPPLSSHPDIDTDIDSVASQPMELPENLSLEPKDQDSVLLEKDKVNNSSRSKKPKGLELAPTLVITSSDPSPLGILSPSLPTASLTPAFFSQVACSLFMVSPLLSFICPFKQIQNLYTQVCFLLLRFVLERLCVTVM
The following applies: protein: recombinant; tags: N-terminal GST; dsDNA, one strand shown. Put shortly:
as §1

The target of another assay is CRX (Homo sapiens, UniProt O43186 1-299). The following applies: protein: recombinant; tags: N-terminal GST; dsDNA, one strand shown. Put shortly:
as §1

The target in the next assay is ETV1 (Homo sapiens, UniProt P50549 1-477). The following applies: protein: recombinant; tags: N-terminal GST; dsDNA, one strand shown. Put shortly: as §1
Another assay concerns the target T4, ETV3L (Homo sapiens, UniProt Q6ZN32 1-361).
T4 sequence: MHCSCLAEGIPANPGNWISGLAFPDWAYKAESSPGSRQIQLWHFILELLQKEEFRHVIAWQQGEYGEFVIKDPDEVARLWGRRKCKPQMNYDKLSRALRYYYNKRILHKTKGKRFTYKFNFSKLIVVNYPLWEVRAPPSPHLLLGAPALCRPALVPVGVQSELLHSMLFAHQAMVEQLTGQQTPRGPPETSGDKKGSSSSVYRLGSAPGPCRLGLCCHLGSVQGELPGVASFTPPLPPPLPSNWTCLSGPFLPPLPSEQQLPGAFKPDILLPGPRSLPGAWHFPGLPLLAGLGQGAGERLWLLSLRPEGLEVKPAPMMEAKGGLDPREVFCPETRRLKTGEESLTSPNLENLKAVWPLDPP
Particulars: protein: recombinant; tags: N-terminal GST; dsDNA, one strand shown. Put shortly:
as §1

A further assay addresses T5, SPDEF (Homo sapiens, UniProt O95238 1-335).
T5 sequence: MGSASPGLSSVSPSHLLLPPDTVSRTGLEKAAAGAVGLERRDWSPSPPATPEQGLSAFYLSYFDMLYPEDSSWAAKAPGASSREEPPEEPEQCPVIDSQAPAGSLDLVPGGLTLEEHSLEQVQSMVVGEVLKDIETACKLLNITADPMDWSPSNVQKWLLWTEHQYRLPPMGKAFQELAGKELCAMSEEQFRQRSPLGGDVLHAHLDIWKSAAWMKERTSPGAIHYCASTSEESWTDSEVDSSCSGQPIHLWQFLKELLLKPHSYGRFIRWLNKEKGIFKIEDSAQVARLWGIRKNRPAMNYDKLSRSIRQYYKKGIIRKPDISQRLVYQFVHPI
The following applies: protein: recombinant; tags: N-terminal GST; dsDNA, one strand shown. Put shortly: as §1

The target in the next assay is T6, ETV3 (Homo sapiens, UniProt P41162-2 1-143).
T6 sequence: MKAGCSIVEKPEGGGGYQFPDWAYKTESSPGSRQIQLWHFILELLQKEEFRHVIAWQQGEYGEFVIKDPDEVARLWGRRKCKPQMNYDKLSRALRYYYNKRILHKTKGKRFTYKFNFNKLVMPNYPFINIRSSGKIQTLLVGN
The following applies: protein: recombinant; tags: N-terminal GST; dsDNA, one strand shown. Put shortly: as §1

In another assay the target is ETV6 (Homo sapiens, UniProt P41212 1-452). Particulars: protein: recombinant; tags: N-terminal GST; dsDNA, one strand shown. Put shortly:
as §1

A further assay has as its target ELF4 (Homo sapiens, UniProt Q99607 1-663). The following applies: protein: recombinant; tags: N-terminal GST; dsDNA, one strand shown. Put shortly: as §1
For the next assay, the target named is T7, ETV2 (Homo sapiens, UniProt O00321 1-342).
T7 sequence: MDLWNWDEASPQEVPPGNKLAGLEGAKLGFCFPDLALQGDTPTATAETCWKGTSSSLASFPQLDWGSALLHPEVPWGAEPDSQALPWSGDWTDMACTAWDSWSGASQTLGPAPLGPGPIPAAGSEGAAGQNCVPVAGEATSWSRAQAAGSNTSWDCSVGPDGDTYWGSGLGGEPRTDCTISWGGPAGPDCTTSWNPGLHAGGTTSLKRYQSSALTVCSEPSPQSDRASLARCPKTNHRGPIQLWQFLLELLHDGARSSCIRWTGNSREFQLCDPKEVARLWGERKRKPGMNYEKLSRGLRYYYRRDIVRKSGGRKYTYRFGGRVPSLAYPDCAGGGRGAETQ
The following applies: protein: recombinant; tags: N-terminal GST; dsDNA, one strand shown. Put shortly:
as §1

In the next assay the target is SPIB (Homo sapiens, UniProt Q01892 1-262). Particulars: protein: recombinant; tags: N-terminal GST; dsDNA, one strand shown. Put shortly: as §1
The target in the next assay is T8, ELK3 (Homo sapiens, UniProt P41970 1-407).
T8 sequence: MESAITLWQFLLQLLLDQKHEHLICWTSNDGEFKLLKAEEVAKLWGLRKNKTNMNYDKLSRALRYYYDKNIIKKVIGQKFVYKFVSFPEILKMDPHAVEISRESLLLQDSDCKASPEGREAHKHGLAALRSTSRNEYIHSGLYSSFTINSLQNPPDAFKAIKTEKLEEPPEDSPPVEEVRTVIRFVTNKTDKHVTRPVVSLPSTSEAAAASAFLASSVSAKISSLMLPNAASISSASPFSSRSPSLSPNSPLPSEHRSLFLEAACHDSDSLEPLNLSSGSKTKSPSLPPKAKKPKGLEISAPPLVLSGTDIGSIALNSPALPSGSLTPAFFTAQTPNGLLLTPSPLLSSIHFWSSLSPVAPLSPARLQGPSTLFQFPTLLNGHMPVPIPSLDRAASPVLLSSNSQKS
The following applies: protein: recombinant; tags: N-terminal GST; dsDNA, one strand shown. Put shortly: as §1

A further assay concerns the target T9, ETS2 (Homo sapiens, UniProt P15036 1-469).
T9 sequence: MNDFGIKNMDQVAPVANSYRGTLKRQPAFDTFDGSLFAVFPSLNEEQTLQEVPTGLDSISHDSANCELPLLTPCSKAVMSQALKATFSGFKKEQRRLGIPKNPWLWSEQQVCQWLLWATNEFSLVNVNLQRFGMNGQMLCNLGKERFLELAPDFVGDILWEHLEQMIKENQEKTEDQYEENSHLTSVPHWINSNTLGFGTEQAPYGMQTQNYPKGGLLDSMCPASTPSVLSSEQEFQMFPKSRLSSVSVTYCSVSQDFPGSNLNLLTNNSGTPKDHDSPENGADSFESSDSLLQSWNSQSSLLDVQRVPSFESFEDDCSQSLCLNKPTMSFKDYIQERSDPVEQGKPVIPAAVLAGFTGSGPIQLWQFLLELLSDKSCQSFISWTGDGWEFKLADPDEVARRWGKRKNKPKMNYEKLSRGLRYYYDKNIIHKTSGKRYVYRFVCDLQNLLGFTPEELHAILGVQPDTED
The following applies: protein: recombinant; tags: N-terminal GST; dsDNA, one strand shown. Put shortly: as §1

Chain of HSF1 (Q00613 whole entry): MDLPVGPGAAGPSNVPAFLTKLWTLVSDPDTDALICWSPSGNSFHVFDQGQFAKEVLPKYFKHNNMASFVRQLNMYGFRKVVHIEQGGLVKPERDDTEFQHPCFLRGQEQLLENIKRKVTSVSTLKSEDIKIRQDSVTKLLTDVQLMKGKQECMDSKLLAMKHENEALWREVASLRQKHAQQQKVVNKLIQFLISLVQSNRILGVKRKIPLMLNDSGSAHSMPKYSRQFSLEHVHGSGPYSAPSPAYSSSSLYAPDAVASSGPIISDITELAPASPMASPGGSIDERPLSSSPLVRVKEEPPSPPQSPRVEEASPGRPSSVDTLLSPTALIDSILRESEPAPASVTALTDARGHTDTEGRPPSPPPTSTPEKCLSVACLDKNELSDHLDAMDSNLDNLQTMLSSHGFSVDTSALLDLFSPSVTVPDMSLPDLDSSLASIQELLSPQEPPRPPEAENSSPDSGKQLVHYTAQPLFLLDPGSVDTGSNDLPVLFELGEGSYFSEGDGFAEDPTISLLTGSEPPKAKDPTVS
Chain of CRX (O43186 whole entry): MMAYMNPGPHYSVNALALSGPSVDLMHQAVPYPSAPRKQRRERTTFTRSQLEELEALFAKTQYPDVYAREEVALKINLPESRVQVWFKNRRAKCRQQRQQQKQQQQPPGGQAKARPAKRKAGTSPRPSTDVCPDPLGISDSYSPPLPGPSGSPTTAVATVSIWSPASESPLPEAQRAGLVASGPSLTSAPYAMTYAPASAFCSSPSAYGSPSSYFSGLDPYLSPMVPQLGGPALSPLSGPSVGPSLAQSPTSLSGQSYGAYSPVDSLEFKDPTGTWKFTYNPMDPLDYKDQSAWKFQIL
Chain of ETV1 (P50549 whole entry): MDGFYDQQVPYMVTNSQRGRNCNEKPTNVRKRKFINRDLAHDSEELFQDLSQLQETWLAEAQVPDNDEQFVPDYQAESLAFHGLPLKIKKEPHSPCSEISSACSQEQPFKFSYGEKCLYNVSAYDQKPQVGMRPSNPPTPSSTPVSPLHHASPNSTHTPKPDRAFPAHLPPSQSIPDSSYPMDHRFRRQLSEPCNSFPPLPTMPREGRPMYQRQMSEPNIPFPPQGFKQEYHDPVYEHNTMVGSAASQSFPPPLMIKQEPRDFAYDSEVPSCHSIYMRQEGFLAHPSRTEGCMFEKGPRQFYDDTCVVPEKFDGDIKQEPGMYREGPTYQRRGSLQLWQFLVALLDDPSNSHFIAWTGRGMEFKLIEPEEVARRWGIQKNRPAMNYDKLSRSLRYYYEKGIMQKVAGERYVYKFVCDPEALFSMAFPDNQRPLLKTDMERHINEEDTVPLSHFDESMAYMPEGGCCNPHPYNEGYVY
Chain of ETV6 (P41212 whole entry): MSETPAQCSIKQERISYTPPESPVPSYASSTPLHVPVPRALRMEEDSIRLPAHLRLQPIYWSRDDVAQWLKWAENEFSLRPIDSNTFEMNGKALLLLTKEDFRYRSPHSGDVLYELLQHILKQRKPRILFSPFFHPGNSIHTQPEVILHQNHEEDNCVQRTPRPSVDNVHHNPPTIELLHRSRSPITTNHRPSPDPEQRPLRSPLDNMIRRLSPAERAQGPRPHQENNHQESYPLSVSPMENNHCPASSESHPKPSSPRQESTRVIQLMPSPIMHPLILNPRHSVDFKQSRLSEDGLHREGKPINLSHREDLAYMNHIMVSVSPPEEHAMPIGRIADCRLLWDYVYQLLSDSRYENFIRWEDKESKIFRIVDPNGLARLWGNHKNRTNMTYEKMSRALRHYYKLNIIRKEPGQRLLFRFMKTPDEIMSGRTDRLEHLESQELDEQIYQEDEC
Chain of SPIB (Q01892 whole entry): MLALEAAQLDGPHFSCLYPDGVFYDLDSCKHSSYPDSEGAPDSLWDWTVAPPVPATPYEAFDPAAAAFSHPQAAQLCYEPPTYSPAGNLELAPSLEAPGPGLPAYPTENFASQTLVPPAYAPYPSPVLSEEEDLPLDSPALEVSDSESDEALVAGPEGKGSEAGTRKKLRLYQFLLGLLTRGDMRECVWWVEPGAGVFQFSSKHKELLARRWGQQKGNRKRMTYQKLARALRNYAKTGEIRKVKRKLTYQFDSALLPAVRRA
Chain of ELF1 (P32519 whole entry): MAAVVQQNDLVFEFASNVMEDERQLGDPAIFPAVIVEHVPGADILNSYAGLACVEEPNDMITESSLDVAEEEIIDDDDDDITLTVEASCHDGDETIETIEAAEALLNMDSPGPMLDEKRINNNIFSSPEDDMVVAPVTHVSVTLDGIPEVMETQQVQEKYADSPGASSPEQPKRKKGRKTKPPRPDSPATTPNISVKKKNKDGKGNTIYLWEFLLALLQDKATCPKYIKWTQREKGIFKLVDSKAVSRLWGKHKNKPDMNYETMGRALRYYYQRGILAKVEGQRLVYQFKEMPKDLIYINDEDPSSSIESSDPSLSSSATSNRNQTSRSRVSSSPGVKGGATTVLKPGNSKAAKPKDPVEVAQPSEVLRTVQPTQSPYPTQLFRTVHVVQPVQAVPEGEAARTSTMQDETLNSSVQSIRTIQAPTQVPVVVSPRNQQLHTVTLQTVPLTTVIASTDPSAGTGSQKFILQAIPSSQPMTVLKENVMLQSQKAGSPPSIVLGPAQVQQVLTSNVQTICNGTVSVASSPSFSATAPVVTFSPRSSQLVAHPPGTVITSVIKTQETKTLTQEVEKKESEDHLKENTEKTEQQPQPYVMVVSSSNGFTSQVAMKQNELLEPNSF
Chain of ELF4 (Q99607 whole entry): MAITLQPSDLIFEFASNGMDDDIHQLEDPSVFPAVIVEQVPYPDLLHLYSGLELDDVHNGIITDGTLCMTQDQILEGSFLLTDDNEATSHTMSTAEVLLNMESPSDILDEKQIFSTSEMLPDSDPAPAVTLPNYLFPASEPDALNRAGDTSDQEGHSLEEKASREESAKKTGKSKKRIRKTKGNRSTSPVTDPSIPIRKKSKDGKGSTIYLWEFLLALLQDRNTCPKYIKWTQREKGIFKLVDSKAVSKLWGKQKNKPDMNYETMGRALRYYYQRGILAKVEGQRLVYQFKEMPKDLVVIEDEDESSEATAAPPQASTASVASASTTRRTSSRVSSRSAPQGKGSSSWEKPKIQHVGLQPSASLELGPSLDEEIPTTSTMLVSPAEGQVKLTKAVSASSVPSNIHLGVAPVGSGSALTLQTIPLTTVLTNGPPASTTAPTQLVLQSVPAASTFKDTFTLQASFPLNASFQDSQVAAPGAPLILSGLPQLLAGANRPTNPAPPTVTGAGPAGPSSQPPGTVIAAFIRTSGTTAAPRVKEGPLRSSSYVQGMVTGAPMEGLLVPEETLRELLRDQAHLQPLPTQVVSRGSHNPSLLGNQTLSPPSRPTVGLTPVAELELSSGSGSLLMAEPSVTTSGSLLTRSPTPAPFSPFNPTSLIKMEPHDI

For GCGATC, the binding signal with ELK1 is 1.08 fold enrichment (6-mer frequency, TF over GST control); in the assay with GABPA, 1.01 fold enrichment (6-mer frequency, TF over GST control); with ELF1 it was 1.06 fold enrichment (6-mer frequency, TF over GST control); with HSF1, 1.02 fold enrichment (6-mer frequency, TF over GST control); with ELK4, 1.13 fold enrichment (6-mer frequency, TF over GST control); in the assay with CRX, 1.03 fold enrichment (6-mer frequency, TF over GST control). For the same sequence, the binding signal with ETV1 was 1.03 fold enrichment (6-mer frequency, TF over GST control); with ETV3L it was 1.03 fold enrichment (6-mer frequency, TF over GST control); with SPDEF it was 1.04 fold enrichment (6-mer frequency, TF over GST control); with ETV3 it was 1 fold enrichment (6-mer frequency, TF over GST control); with ETV6, 1 fold enrichment (6-mer frequency, TF over GST control).
AGGGTT: the binding signal with HSF1 was 1.02 fold enrichment (6-mer frequency, TF over GST control); in the assay with ELF4, 1.03 fold enrichment (6-mer frequency, TF over GST control); in the assay with ELK4, 1.14 fold enrichment (6-mer frequency, TF over GST control); with ETV2, 1.03 fold enrichment (6-mer frequency, TF over GST control); in the assay with CRX, 1.06 fold enrichment (6-mer frequency, TF over GST control); in the assay with ETV1, 1.01 fold enrichment (6-mer frequency, TF over GST control).
With GCCTGG, the binding signal was 1.04 fold enrichment (6-mer frequency, TF over GST control) with SPIB; 1.01 fold enrichment (6-mer frequency, TF over GST control) with ELK3; 1.05 fold enrichment (6-mer frequency, TF over GST control) in the assay with HSF1; 1.08 fold enrichment (6-mer frequency, TF over GST control) with ELK4; 1.19 fold enrichment (6-mer frequency, TF over GST control) with ETV2; 1 fold enrichment (6-mer frequency, TF over GST control) with ETV3L. Also, the binding signal with ETS2 was 1.02 fold enrichment (6-mer frequency, TF over GST control).
